Hits are enriched below; roughly 6.8% of the tested compounds scored in any of these assays.
C diff growth – inhibitors of Clostridium difficile growth; growth activity, negative = inhibition, % at 16 µg/mL (by protocol); AID 1259249; Clostridium difficile clinical isolate growth, OD600, 24 h; active compounds read low; 86,000 tested, 0.25% active;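 active means mean growth activity at or below -80% and every replicate also at or below -80%; inconclusive means mean at or below -80% but some replicate above -80%; inactive means mean growth activity above -80%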;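 further: 0% = DMSO wells and -100% = levofloxacin 16 µg/mL wells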
T cruzi growth-1 – blocks T. cruzi growth in NIH3T3 culture | T. cruzi beta-gal in NIH3T3, GalScreen luminescence, 90 h | inhibition, % at 8.34 µM | 77,000 tested, 5.9% active | AID 624255;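 active means mean inhibition above about 93%, with at least 55% of replicates each passing it, limit read from the data, passing the limit was not always enough; inconclusive means only one of those two conditions holds; inactive means neither condition holds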
Pf Dd2 growth – inhibitors of Plasmodium falciparum Dd2 growth; P. falciparum Dd2 growth, SYBR Green, 72 h; active compounds read low; activity change, % at 10 µM; AID 1159554; 94,000 tested, 2.3% active; in the data active means activity change below about -80%; inconclusive means no clear call, values can overlap the other calls
T cruzi growth-2 – inhibitors of T. cruzi proliferation; 5,600 tested, 72% active; AID 651739; inhibition, % at 8.35 µM; shares compounds with T cruzi growth-1; T. cruzi beta-gal in NIH3T3, GalScreen luminescence, 90 h;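 active means mean replicate inhibition above about 95% and at least 55% of replicates individually reaching it, limit read from the data; inconclusive means only one of the two criteria is met; inactive means neither criterion is met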
T cruzi growth-3 – inhibitors of T. cruzi proliferation. shares compounds with T cruzi growth-1. T. cruzi beta-gal in NIH3T3, GalScreen luminescence, 90 h. inhibition, % at 2.09 µM. 5,600 tested, 21% active. AID 651740;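 active means mean inhibition above about 95%, with at least 55% of replicates also reaching it, limit read from the data; inconclusive means meets just one of the two conditions; inactive means meets neither condition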;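 further: plate controls were neutral control median for no effect and positive control median for full effect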
3T3 cytotox – cytotoxicity in mouse NIH/3T3 fibroblasts; shares compounds with T cruzi growth-1; NIH/3T3 viability, CellTiter-Glo ATP luminescence, 90 h; cytotoxicity (signal decrease), % at 8.35 µM; 5,600 tested, 14% active;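 active means mean signal decrease across replicates above about 35% based on untreated-well scatter, with enough replicates individually passing, limit read from the data; inconclusive means no rule stated though some were filed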;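 further: 0% = median of neutral control wells and 100% = median of positive control wells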
NIH3T3 tox 2 – NIH/3T3 (mouse) viability loss | shares compounds with T cruzi growth-1 | NIH/3T3 viability, CellTiter-Glo ATP luminescence, 90 h | inhibition, % at 24.9 µM | 5,600 tested, 56% active;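 active means mean loss of cell viability signal at or above a set limit, and enough replicates individually reaching it; inconclusive means meets only the mean limit or only the replicate share; inactive means meets neither condition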;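 further: 0% = median of neutral control wells and 100% = median of positive control wells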
An asterisk follows results filed as active; ? = inconclusive; . = no result shown.

SMILES | C diff growth | T cruzi growth-1 | Pf Dd2 growth | T cruzi growth-2 | T cruzi growth-3 | 3T3 cytotox | NIH3T3 tox 2
COc1cccc(CN2C[C@@H](C)[C@H](OC)CN(C)C(=O)c3ccc(NS(=O)(=O)c4cn(C)cn4)cc3OC[C@H]2C)c1 | -1.6 | 9.9 | -3.2 | . | . | . | .
C[C@@H]1CN([C@@H](C)CO)C(=O)c2cc(C#Cc3ccccc3F)cnc2O[C@@H]1CN(C)C(=O)Cc1ccccc1 | 10.3 | 70.6 | -53.0 | . | . | . | .
CO[C@H]1CN(C)C(=O)c2cc(NC(C)=O)ccc2OC[C@H](C)N(CCC(F)(F)F)C[C@H]1C | . | 0.3 | -4.5 | . | . | . | .
O=C(C1CCCC1)N1CC[C@@H]2[C@@H](CO)Nc3ccc(-c4cccc(F)c4)cc3[C@@H]21 | 65.6 | . | -37.8 | . | . | . | .
O=C(C[C@H]1CC[C@@H]2[C@H](COC[C@H](O)CN2C(=O)C2CC2)O1)NCc1ccncc1 | 1.1 | -17.8 | 1.6 | . | . | . | .
CC(C)NC(=O)N(C)C[C@@H]1OCCCC[C@H](C)Oc2ccc(NC(=O)C3CCCCC3)cc2C(=O)N([C@@H](C)CO)C[C@@H]1C | 0.3 | 21.6 | -52.8 | . | . | . | .
COc1cccc(S(=O)(=O)N(C)C[C@@H]2Oc3ncc(C#CCN(C)C)cc3C(=O)N([C@@H](C)CO)C[C@H]2C)c1 | 11.7 | 102.8* | -7.8 | 95.5* | 93.1 | 2.4 | 3.5
C[C@@H](NC(=O)C[C@H]1CC[C@H](NC(=O)CN2CCOCC2)[C@@H](CO)O1)c1ccccc1 | . | -24.0 | -19.6 | . | . | . | .
C[C@H]1CN([C@@H](C)CO)S(=O)(=O)c2ccc(C#CC3CC3)cc2O[C@@H]1CN(C)C(=O)c1ccccc1 | -6.9 | 98.8* | -51.3 | 100.7* | 76.1 | 10.3 | ?
C[C@H]1CN([C@@H](C)CO)C(=O)c2cccc(NS(=O)(=O)c3ccc(F)cc3)c2O[C@@H]1CN(C)Cc1ccc(C(=O)Nc2ccccc2N)cc1 | -2.4 | . | -59.2 | . | . | . | .
O=C(Cc1ccncc1)N1C[C@@H]2N[C@H](C1)C2c1ccc(/C=C/c2ccccc2)cc1 (stereo partly drawn) | -2.5 | . | -73.2 | . | . | . | .
C[C@@H]1CN([C@@H](C)CO)C(=O)c2cccc(NS(=O)(=O)c3ccc(F)cc3)c2O[C@H]1CN(C)Cc1ccc(C(=O)Nc2ccccc2N)cc1 | 4.2 | . | -67.6 | . | . | . | .
C[C@H](CO)N1C[C@H](C)[C@H](CN(C)Cc2ccccc2)OCCCC[C@H](C)Oc2ccc(NC(=O)Nc3cccc4ccccc34)cc2C1=O | 47.2 | 117.2* | 9.1 | 92.1 | 63.0 | 6.7 | 93.1*
COc1ccc(S(=O)(=O)N2CCCCN3[C@@H](CO)[C@H](c4ccc(C5=CCCC5)cc4)[C@@H]3C2)cc1 | 10.3 | ? | 5.0 | 103.9* | 88.4 | 26.6 | 104.3*
O=C(C[C@H]1C[C@H]2c3cc(NC(=O)c4ccc5c(c4)OCO5)ccc3O[C@H]2[C@H](CO)O1)NCc1ccc(Oc2ccccc2)cc1 | 3.5 | 16.4 | -6.0 | . | . | . | .
C[C@H](CO)N1C[C@H](C)[C@@H](CN(C)Cc2ccc(Oc3ccccc3)cc2)Oc2c(NC(=O)c3nc4ccccc4s3)cccc2C1=O | 4.4 | 74.8 | -58.7 | . | . | . | .
Cc1ccccc1S(=O)(=O)N(C)C[C@@H]1OCc2ccccc2-c2ccccc2C(=O)N([C@H](C)CO)C[C@@H]1C | 5.7 | ? | -38.7 | 82.8 | 15.6 | -8.9 | 16.4
C[C@@H]1CN([C@@H](C)CO)S(=O)(=O)c2ccc(C#Cc3ccc(F)cc3)cc2O[C@@H]1CN(C)C(=O)NC1CCCCC1 | 0.2 | 81.6 | 28.4 | . | . | . | .
COc1cccc(NC(=O)N2[C@H](CO)[C@@H](c3ccccc3)[C@H]2CNCC(C)C)c1 | -8.7 | 71.7 | -77.0 | . | . | . | .
C[C@@H]1CN([C@@H](C)CO)C(=O)c2cc(NC(=O)C3CCCCC3)ccc2O[C@@H](C)CCCCO[C@@H]1CN(C)C(=O)Nc1ccc(F)cc1 | 2.3 | 38.4 | -65.9 | . | . | . | .
C[C@H](CO)N1C[C@H](C)[C@@H](CN(C)CC2CCCC2)Oc2cc(C#CC(C)(C)O)ccc2S1(=O)=O | . | 11.6 | -26.6 | . | . | . | .
C[C@H](CO)N1C[C@H](C)[C@H](CN(C)S(=O)(=O)c2cccs2)OCc2ccccc2-c2ccccc2C1=O | 1.4 | 11.2 | -23.2 | . | . | . | .
C[C@@H]1CN([C@H](C)CO)S(=O)(=O)c2ccc(C3=CCCCC3)cc2O[C@H]1CN(C)Cc1ccncc1 | 12.3 | 118.5* | -72.0 | 93.7 | 98.5* | 66.6* | 104.1*
CCCC#Cc1ccc([C@@H]2[C@H](CO)N3CCCCN(Cc4cccnc4)C[C@@H]23)cc1 | -4.3 | 102.9* | -66.4 | 105.0* | 80.8 | 29.4 | 103.7*
CC(C)CC#Cc1ccc2c(c1)O[C@@H](CN(C)C(=O)c1cccc(F)c1)[C@H](C)CN([C@H](C)CO)S2(=O)=O | 5.7 | 109.8* | -61.0 | 104.5* | 91.1 | 30.5 | 104.8*
SMILES | C diff growth | T cruzi growth-1 | Pf Dd2 growth | T cruzi growth-2 | T cruzi growth-3 | 3T3 cytotox | NIH3T3 tox 2
COc1ccc(S(=O)(=O)N(C)C[C@@H]2OCc3ccccc3-c3c(n(C)c4ccccc34)C(=O)N([C@@H](C)CO)C[C@H]2C)cc1 | . | 60.9 | -57.2 | . | . | . | .
CC(C)C#Cc1ccc([C@H]2[C@@H](CO)N3CCCCN(C(=O)c4ccc5c(c4)OCO5)C[C@@H]23)cc1 | -7.3 | 99.2* | -1.0 | 110.1* | 105.9* | 67.6* | 49.7*
C[C@@H]1CCCCO[C@H](CN(C)C(=O)C2CCCCC2)[C@@H](C)CN([C@H](C)CO)C(=O)c2cc(NC(=O)Nc3cccc4ccccc34)ccc2O1 | 1.5 | ? | -56.5 | 101.6* | 7.1 | -1.0 | -37.6
COc1ccc(NC(=O)N(C)C[C@@H]2OCCCC[C@H](C)Oc3ccc(NC(=O)Nc4ccc(C(F)(F)F)cc4)cc3C(=O)N([C@@H](C)CO)C[C@H]2C)cc1 | 10.7 | 97.3* | 62.3 | 110.8* | ? | -20.8 | ?
N#Cc1ccc(-c2ccc3c(c2)[C@H]2[C@H](CCN2C(=O)Cc2ccccc2)[C@@H](CO)N3)cc1 | -3.3 | 80.9 | -23.1 | . | . | . | .
COc1ccccc1CNC(=O)C[C@H]1CC[C@H]2[C@@H](COC[C@H](O)CN2Cc2ccc3c(c2)OCO3)O1 | 5.6 | 104.0* | -22.5 | 43.3 | 19.6 | 10.5 | 15.0
COCC#Cc1ccc2c(c1)O[C@H](CN(C)S(=O)(=O)c1cccc(F)c1)[C@H](C)CN([C@H](C)CO)S2(=O)=O | 3.2 | 107.3* | -82.3* | 93.3 | 74.4 | 29.8 | 62.5*
COc1cccc(C#Cc2ccc3c(c2)O[C@@H](CN(C)C(C)=O)[C@H](C)CN([C@@H](C)CO)S3(=O)=O)c1 | -11.7 | ? | -76.2 | 107.4* | 29.8 | ? | 35.1*
C[C@H]1CN([C@@H](C)CO)C(=O)c2cc(NC(=O)NC3CCCCC3)ccc2O[C@H]1CN(C)C(=O)Nc1cccc2ccccc12 | -10.8 | 28.6 | -12.4 | . | . | . | .

Bioassay records: PubChem BioAssay, Broad Institute
